Measured values reported in PubChem BioAssay (NCATS).
Inconclusive results are not listed. The source made the active and inactive calls. The call rests on the fitted dose curve; in most records, active means well fitted curve in the direction sought with a large enough effect; inconclusive means small, poorly fitted or top-dose-only effect, or another doubt; inactive means no such curve, though single readings can be large; an effect the other way counts as inactive or inconclusive.

Legend:
[1] = system: Nanoluciferase (engineered Oplophorus gracilirostris luciferase); test: Primary Nanoluciferase (NLuc) qHTS assay for identification of artifact compounds. (AID 1845222)
Outline: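 Luminescence read-out of secreted NLuc in S16 cell conditioned medium (1:55); compounds tested with 15 min RT preincubation, then Nano-Glo substrate 1:100, 5 min. % inhibition vs no-enzyme and DMSO controls, 4-parameter Hill fit.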

[2] = Primary redox qHTS assay for identification of artifact compounds. (AID 1845223)
Outline: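 Amplex Red (25 uM) and HRP (250 mU/mL) in HBSS, with compounds for 15 min, then 250 uM DTT for 30 min, room temperature, dark. Fluorescence 525/598 nm read; normalized to DMSO and 10 uM DA3003; Hill fit.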

[3] = Quantitative High-Throughput drug screen in 47 multiple myeloma cell lines against the NCATS MIPE library collection: FR4_PLB cell viability assay (AID 1918924; further: nearly all actives have a fitted effect of over 35% in size; further: potency means the concentration at half of the fitted maximal effect)
Outline: (§1)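 CellTiter-Glo luminescence (ATP) after 48 h compound exposure, 37C/5% CO2; 500 cells/well; MIPE 4.0 approved/investigational drugs pinned in; DMSO = 100%, media only = 0% viability.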

[4] = Quantitative High-Throughput drug screen in 47 multiple myeloma cell lines against the NCATS MIPE library collection: Delta47_JCRB cell viability assay (AID 1918925; further: nearly all actives have a fitted effect of over 45% in size; further: potency means the concentration at half of the fitted maximal effect)
Outline: as §1

[5] = Quantitative High-Throughput drug screen in 47 multiple myeloma cell lines against the NCATS MIPE library collection: EJM_DSMZ cell viability assay (AID 1918926; further: nearly all actives have a fitted effect of over 30% in size; further: potency means the concentration at half of the fitted maximal effect)
Outline: as §1

[6] = Quantitative High-Throughput drug screen in 47 multiple myeloma cell lines against the NCATS MIPE library collection: AMO1_DSMZ cell viability assay (AID 1918927; further: nearly all actives have a fitted effect of over 30% in size; further: potency means the concentration at half of the fitted maximal effect)
Outline: as §1

[7] = Quantitative High-Throughput drug screen in 47 multiple myeloma cell lines against the NCATS MIPE library collection: ARP1_JJKsccF8 cell viability assay (AID 1918928; further: nearly all actives have a fitted effect of over 40% in size; further: potency means the concentration at half of the fitted maximal effect)
Outline: (§2)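 Myeloma cells at 500 per well in 1536-well format treated with MIPE 4.0 library by pin transfer for 48 h at 37C, 5% CO2. Viability from ATP luminescence (CellTiter-Glo), normalized to DMSO (100%) and media-only (0%) wells.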

[8] = Quantitative High-Throughput drug screen in 47 multiple myeloma cell lines against the NCATS MIPE library collection: ARD_JJKsccE7 cell viability assay (AID 1918929)
Outline: as §1

[9] = Quantitative High-Throughput drug screen in 47 multiple myeloma cell lines against the NCATS MIPE library collection: Karpas620_DSMZ cell viability assay (AID 1918959); further: nearly all actives have a fitted effect of over 30% in size; further: potency means the concentration at half of the fitted maximal effect
Outline: as §1

[10] = Quantitative High-Throughput drug screen in 47 multiple myeloma cell lines against the NCATS MIPE library collection: KMM1_JCRB cell viability assay (AID 1918960); further: nearly all actives have a fitted effect of over 30% in size; further: potency means the concentration at half of the fitted maximal effect
Outline: as §2

[11] = Quantitative High-Throughput drug screen in 47 multiple myeloma cell lines against the NCATS MIPE library collection: KHM11_PLB cell viability assay (AID 1918962); further: nearly all actives have a fitted effect of over 35% in size; further: potency means the concentration at half of the fitted maximal effect
Outline: as §1

[12] = Quantitative High-Throughput drug screen in 47 multiple myeloma cell lines against the NCATS MIPE library collection: JIM3_ECACC cell viability assay (AID 1918963; further: nearly all actives have a fitted effect of over 35% in size; further: potency means the concentration at half of the fitted maximal effect)
Outline: as §1

[13] = Quantitative High-Throughput drug screen in 47 multiple myeloma cell lines against the NCATS MIPE library collection: INA6_PLB cell viability assay (AID 1918965; further: nearly all actives have a fitted effect of over 55% in size; further: potency means the concentration at half of the fitted maximal effect)
Outline: (§3)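 Myeloma cells (500 per well) were exposed to MIPE 4.0 compounds by pin transfer and incubated 48 hours at 37C, 5% CO2. Viability was read as ATP by CellTiter-Glo luminescence, normalised to DMSO (100%) and media-only (0%) wells.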

[14] = Quantitative High-Throughput drug screen in 47 multiple myeloma cell lines against the NCATS MIPE library collection: JJN3_DSMZ cell viability assay (AID 1918966; further: nearly all actives have a fitted effect of over 50% in size; further: potency means the concentration at half of the fitted maximal effect)
Outline: as §1

[15] = Quantitative High-Throughput drug screen in 47 multiple myeloma cell lines against the NCATS MIPE library collection: H1112_PLB cell viability assay (AID 1918967; further: nearly all actives have a fitted effect of over 30% in size; further: potency means the concentration at half of the fitted maximal effect)
Outline: as §1

[16] = Quantitative High-Throughput drug screen in 47 multiple myeloma cell lines against the NCATS MIPE library collection: KMS27_JCRB cell viability assay (AID 1918970); further: nearly all actives have a fitted effect of over 30% in size; further: potency means the concentration at half of the fitted maximal effect
Outline: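 KMS27_JCRB myeloma cells, 500 per well, exposed 48 h at 37 C, 5% CO2 to MIPE 4.0 compounds. Viability from ATP by CellTiter-Glo luminescence, normalized to DMSO (100%) and medium-only (0%) wells.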

[17] = Quantitative High-Throughput drug screen in 47 multiple myeloma cell lines against the NCATS MIPE library collection: KMS12BM_JCRB cell viability assay (AID 1918971); further: potency means the concentration at half of the fitted maximal effect; nearly all actives have a fitted effect of over 35% in size
Outline: as §1

[18] = Quantitative High-Throughput drug screen in 47 multiple myeloma cell lines against the NCATS MIPE library collection: Karpas417_ECACC cell viability assay (AID 1918961); details: Karpas417 myeloma viability, CellTiter-Glo ATP luminescence, 48 h; viability (% of DMSO): at 45.8 µM (top of the series); further: potency means the concentration at half of the fitted maximal effect
Outline: as §3

[19] = Quantitative High-Throughput drug screen in 47 multiple myeloma cell lines against the NCATS MIPE library collection: JIM1_ECACC cell viability assay (AID 1918964; further: potency means the concentration at half of the fitted maximal effect)
Outline: as §1

[20] = Quantitative High-Throughput drug screen in 47 multiple myeloma cell lines against the NCATS MIPE library collection: Karpas25_ECACC cell viability assay (AID 1918968; further: nearly all actives have a fitted effect of over 35% in size; further: potency means the concentration at half of the fitted maximal effect)
Outline: as §1

Measured: Potency

Cc1[nH]nc2ccc(-c3cncc(OC[C@@H](N)Cc4c[nH]c5ccccc45)c3)cc12
active: [3] 0.833 µM | [4] 0.209 µM | [5] 0.935 µM | [7] 3.32 µM | [11] 0.132 µM | [12] 1.48 µM | [13] 0.372 µM | [14] 0.264 µM | [15] 0.935 µM | [17] 2.64 µM
inactive: [1] | [2] | [6] | [8] | [9] | [10] | [16]

CCNC(=O)C[C@@H]1N=C(c2ccc(Cl)cc2)c2cc(OC)ccc2-n2c(C)nnc21
inactive: [2]
active: [5] 1.05 µM | [6] 0.372 µM | [7] 0.372 µM | [9] 1.05 µM | [10] 0.235 µM | [18] 0.0132 µM | [12] 6.62 µM | [19] 1.66 µM | [13] 0.132 µM | [14] 0.148 µM | [15] 0.743 µM | [16] 0.469 µM

S=C(NC1CCCCC1)N1CCC(c2cnc[nH]2)CC1
inactive: [1] | [2]

Cc1ccccc1-n1c(Cn2cnc3c(N)ncnc32)nc2cccc(C)c2c1=O
inactive: [1] | [2]
active: [3] 6.62 µM | [4] 0.105 µM | [5] 4.18 µM | [6] 0.833 µM | [7] 0.132 µM | [9] 4.18 µM | [10] 0.372 µM | [18] 0.132 µM | [12] 1.05 µM | [13] 0.935 µM | [14] 0.833 µM | [16] 0.296 µM

CCOP(=O)(OCC)C(C)NC(=O)N(CCCl)N=O (centres undefined)
not listed: [1] | [2] | [8] | [13] | [17] | [19]
inactive: all other assays above

CCc1c(C(=O)C(N)=O)c2c(OCC(=O)O)cccc2n1Cc1ccccc1
not listed: [7] | [8] | [11] | [17] | [20]
inactive: all other assays above

CC(C)N(CCNC(=O)CN1CCCC1=O)C(C)C
active: [17] 11.8 µM
not listed: [4] | [5] | [16] | [19] | [20]
inactive: all other assays above

CC(C)[C@]12O[C@H]1[C@@H]1O[C@]13[C@]1(O[C@H]1C[C@H]1C4=C(CC[C@@]13C)C(=O)OC4)[C@@H]2O
inactive: [1] | [2]

O=C1C=CC[C@@H]2[C@H]3CCCN4CCC[C@@H](CN12)[C@@H]34
inactive: [1] | [2] | [5] | [6] | [7] | [9] | [10] | [18] | [12]
active: [3] 11.8 µM

CN1CCN(c2ccc([N+](=O)[O-])c3no[n+]([O-])c23)CC1
inactive: [2]
active: [3] 20.9 µM | [4] 8.33 µM | [6] 16.6 µM | [7] 9.35 µM | [9] 20.9 µM | [10] 20.9 µM | [18] 5.26 µM | [11] 14.8 µM | [12] 23.5 µM | [13] 13.2 µM | [14] 18.7 µM | [15] 23.5 µM | [20] 18.7 µM | [16] 20.9 µM | [17] 18.7 µM

Cc1ccccc1-n1c(Cn2ncc3c(N)ncnc32)nc2cccc(C)c2c1=O
inactive: [1] | [2] | [14]
active: [3] 4.69 µM | [4] 0.209 µM | [6] 0.148 µM | [7] 4.69 µM | [9] 0.0372 µM | [10] 0.372 µM | [11] 0.332 µM | [12] 0.418 µM | [19] 0.0662 µM | [13] 0.235 µM | [16] 0.0235 µM | [17] 7.43 µM

CC(=Cc1csc(C)n1)[C@@H]1C[C@H]2O[C@]2(C)CCC[C@H](C)[C@@H](O)[C@@H](C)C(=O)C(C)(C)[C@@H](O)CC(=O)O1
active: [6] 0.001 µM | [10] 0.001 µM
not listed: [1] | [2] | [9] | [16] | [17] | [18] | [19]
inactive: all other assays above

CC(=O)N(C)c1cccc(-c2ccnc3c(C(=O)c4cccs4)cnn23)c1
inactive: [1] | [2] | [3] | [12] | [15]
active: [18] 23.5 µM | [13] 14.8 µM | [16] 20.9 µM
